Rv3671c inh: Rv3671c serine protease inhibitors, primary screen, biochemical, fluorescence polarization, M. tuberculosis H37Rv; hit rate 0.048% among 320,000; AID 2606, 2010; inhibition, % at 5.96 µM; P9WHR9; in the data active = inhibition above about 38%;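 note: extracellular domain of Rv3671c used as enzyme; 0% = enzyme with DMSO and 100% = no enzyme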
Target sequence (P9WHR9 whole entry, looked up, the tested form may be a part): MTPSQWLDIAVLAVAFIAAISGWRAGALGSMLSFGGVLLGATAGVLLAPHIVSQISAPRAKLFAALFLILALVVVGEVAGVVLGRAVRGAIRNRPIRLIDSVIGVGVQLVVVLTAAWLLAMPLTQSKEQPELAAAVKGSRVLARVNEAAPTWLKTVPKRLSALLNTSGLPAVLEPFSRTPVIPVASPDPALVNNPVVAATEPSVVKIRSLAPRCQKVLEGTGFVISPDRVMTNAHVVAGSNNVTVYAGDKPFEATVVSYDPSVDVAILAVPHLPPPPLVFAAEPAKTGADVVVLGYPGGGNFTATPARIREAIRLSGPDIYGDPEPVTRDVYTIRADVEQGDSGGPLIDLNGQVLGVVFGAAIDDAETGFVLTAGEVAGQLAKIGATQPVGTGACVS
GDH-TPI counter: GDH-TPI coupling enzyme inhibitors, primary screen, artefact control for M. tuberculosis FBA inhibitor project, biochemical, absorbance, full deck. GDH-TPI coupled enzyme counterscreen, NADH absorbance. hit rate 1.2% among 360,000. inhibition, % at 4.8 µM; in the data active = inhibition above about 30%;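 note: 0% = DMSO wells and 100% = wells lacking the enzyme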
Mtb BioA inh: M. tuberculosis BioA enzyme inhibitors, primary screen, biochemical, plate reader, single point, HTS. 7,8-diaminopelargonic acid synthase BioA (Mycobacterium tuberculosis). purified M. tuberculosis BioA enzyme. inhibition, % at 9.99 µM. hit rate 0.096% among 360,000. AID 602481, 2012; in the data active = inhibition above about 40%
FBA Mtb inh: Mtb FBA enzyme inhibitors, primary screen, biochemical, fluorescence, strain H37Rv; Fructose-bisphosphate aldolase (Mycobacterium tuberculosis (strain ATCC 25618 / H37Rv)), …; purified M. tuberculosis FBA, fluorescence read-out; inhibition, % at 1 µM; hit rate 2.3% among 360,000; AID 588726, 2011; in the data active = inhibition above about 27%;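 note: 0% = vehicle and 100% = reference inhibitor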
FadD28 binding: inhibitors of FadD28 bisubstrate probe binding, primary screen, biochemical, fluorescence polarization, single point; AID 588549, 2011; hit rate 0.22% among 360,000; inhibition, % at 12.5 µM; Mycobacterium tuberculosis FadD28 fatty-acid-AMP ligase; in the data active = inhibition above about 8.5%, passing the limit was not always enough
The depositor's hits bear a star. Rows were chosen to be rich in hits. Some 3% of all compounds tested hit in one or more screens of this group.

Screening Cc1ccc(/C(O)=C2/C(=O)C(=O)N(CCN3CCOCC3)C2c2cccnc2)cc1 (stereo unspecified) returned Rv3671c inh -8.3, GDH-TPI counter 33.0*, Mtb BioA inh -3.3, FBA Mtb inh -1.4 and FadD28 binding -1.3.
For CCCCOc1ccc(N=Cc2cccs2)cc1 the results were Rv3671c inh 2.3, GDH-TPI counter 16.5, Mtb BioA inh 0.1, FBA Mtb inh -1.7 and FadD28 binding -2.5.
`COc1cc(/C=N/N=C2/NC(=O)C(CC(=O)O)S2)ccc1OCc1cccc(Cl)c1` (stereo unspecified) gave Rv3671c inh 1.8, GDH-TPI counter 24.5, FBA Mtb inh -2.3 and FadD28 binding -3.0.
`COc1ccc(-c2csc(=Nc3c(C)n(C)n(-c4ccccc4)c3=O)n2C(C)(C)C)cc1` gave Rv3671c inh -3.7, GDH-TPI counter -9.2, Mtb BioA inh -0.8, FBA Mtb inh -3.3 and FadD28 binding -2.6.
`COc1ccc(C(=O)N/C(=C\c2cn(C)c3ccccc23)C(=O)NCCCn2ccnc2)cc1` gave Rv3671c inh 1.9, GDH-TPI counter 41.4*, Mtb BioA inh 5.9, FBA Mtb inh -1.2 and FadD28 binding -2.7.
`CC(=O)Nc1ccc2[nH]c(C)cc(=O)c2c1` gave Rv3671c inh 6.9, GDH-TPI counter 7.3, Mtb BioA inh -1.8, FBA Mtb inh 10.3 and FadD28 binding -1.1.
C[C@@H]1CN([C@@H](C)CO)S(=O)(=O)c2ccc(C#CCN(C)C)cc2O[C@@H]1CN(C)C was read as Mtb BioA inh -4.9.
For COCC(=O)Nc1ccc2c(c1)OC[C@@H](C)N(C(=O)c1ccccc1)C[C@H](C)[C@@H](OC)CN(C)C2=O the results were Mtb BioA inh 0.4.
For COC1(OC)N=C(N)C2(C#N)C(c3cccc(Oc4ccccc4)c3)C12C#N (stereo unspecified) the results were Rv3671c inh -4.8, GDH-TPI counter 0.6, Mtb BioA inh -1.8, FBA Mtb inh -4.0 and FadD28 binding -1.0.
Screening O=C(O)c1cc(N/N=C/c2ccc(-c3ccccc3)cc2)ccc1Cl returned GDH-TPI counter 9.2, Mtb BioA inh 1.6, FBA Mtb inh 8.0 and FadD28 binding 19.1*.
Nc1ccc(C(=O)N/N=C/c2cn(Cc3cccc(F)c3)c3ccccc23)cc1 was read as GDH-TPI counter 32.4*, Mtb BioA inh -6.4, FBA Mtb inh 1.6 and FadD28 binding -1.1.
`COc1cccc2c1cc1c(=O)n(CC(=O)NCCCN3CCCCC3)nc(C)n12` gave Rv3671c inh 1.1, GDH-TPI counter 5.7, Mtb BioA inh 0.3, FBA Mtb inh 115.8* and FadD28 binding -0.9.
Screening COCc1cc(C)n(CC(=O)Nc2ccc3c(c2)OCO3)c(=O)c1C#N returned Rv3671c inh 2.7, GDH-TPI counter 31.9*, Mtb BioA inh -2.3, FBA Mtb inh -0.2 and FadD28 binding -2.1.
For C[C@H](CO)N1C[C@H](C)[C@@H](CN(C)C(=O)C2CCC2)Oc2cc(C3=CCCC3)ccc2S1(=O)=O the results were Mtb BioA inh 0.1.
For COC(=O)C[C@H]1C=C[C@H](NS(=O)(=O)c2ccc(OC)cc2)[C@@H](CO)O1 the results were Mtb BioA inh 2.0.
C[C@@H]1CCCCO[C@@H](CN(C)C(=O)Cc2ccccc2)[C@@H](C)CN([C@@H](C)CO)C(=O)c2cc(NC(=O)Nc3ccc4c(c3)OCO4)ccc2O1 was read as Mtb BioA inh -1.2.
Screening CNC[C@@H]1Oc2ccc(NC(=O)C3CC3)cc2CC(=O)N([C@@H](C)CO)C[C@H]1C returned Mtb BioA inh 1.0.
For COc1cccc(/C=N/Nc2cc(-n3nc(C)cc3-c3ccccc3)ncn2)c1O the results were Rv3671c inh -1.2, GDH-TPI counter 34.6*, Mtb BioA inh -0.8, FBA Mtb inh -0.8 and FadD28 binding -3.1.
Screening NC(=O)c1ccc(/C=N/O)[n+](Cc2ccccc2)c1 returned Rv3671c inh -5.3, GDH-TPI counter 35.0*, Mtb BioA inh -0.5, FBA Mtb inh -2.5 and FadD28 binding -0.3.
For CC(=O)Nc1ccc(C2=NN(c3ccccc3)C(c3cccs3)C2)cc1 (stereo unspecified) the results were Rv3671c inh 12.4, GDH-TPI counter 7.3, FBA Mtb inh 189.1* and FadD28 binding -1.6.
Screening CNc1cncc(-c2cccc(C(C)=O)c2)n1 returned GDH-TPI counter 17.7, Mtb BioA inh -0.6, FBA Mtb inh -0.4 and FadD28 binding -2.1.
`C[C@@H]1CN([C@H](C)CO)C(=O)c2cc(NC(=O)Nc3ccc4c(c3)OCO4)ccc2O[C@@H]1CN(C)S(=O)(=O)c1ccccc1` gave Mtb BioA inh -5.2.
For Nc1ccc(-c2nc3cc(N)ccc3n2CCO)cc1 the results were Rv3671c inh -4.0, GDH-TPI counter 14.1, FBA Mtb inh active and FadD28 binding -3.5.
`COc1ccc(S(=O)(=O)N(C)C[C@@H]2Oc3ccc(NC(=O)Cc4ccccc4)cc3C(=O)N([C@H](C)CO)C[C@H]2C)cc1` gave Mtb BioA inh 4.9.
Screening CCOCCCn1c(=NC(=O)c2cccs2)c(C#N)cc2c(=O)n3cccc(C)c3nc21 returned Rv3671c inh -0.6, GDH-TPI counter 13.0, Mtb BioA inh -4.6, FBA Mtb inh active and FadD28 binding -0.2.
For Cc1ccccc1C(=O)N=c1sccn1C the results were Rv3671c inh 2.5, GDH-TPI counter -1.5, Mtb BioA inh -1.3, FBA Mtb inh 0.4 and FadD28 binding -1.0.
`N#Cc1ccc(CSc2nnc(-c3cnccn3)o2)cc1` gave Rv3671c inh 2.5, GDH-TPI counter 8.6, Mtb BioA inh 0.8, FBA Mtb inh 2.5 and FadD28 binding -1.6.
For CCOC(=O)c1cc2c(=O)n3ccccc3nc2n(CCOC)c1=NC(=O)C(C)(C)C the results were Rv3671c inh 2.5, GDH-TPI counter -8.4, Mtb BioA inh 1.8, FBA Mtb inh active and FadD28 binding -2.7.
Screening O=C(C[C@H]1C[C@@H]2c3cc(NC(=O)NC4CCCC4)ccc3O[C@@H]2[C@H](CO)O1)NCc1ccc(Cl)cc1 returned Mtb BioA inh -0.6.
Screening O=C(Nc1cccc(C(=O)O)c1)/C(=C\C=C\c1ccccc1)NC(=O)c1ccccc1 returned Rv3671c inh -0.3, GDH-TPI counter 33.0*, FBA Mtb inh -7.3 and FadD28 binding -1.9.
For Cc1ccccc1/C=N/Nc1ncnc2nc[nH]c12 the results were Rv3671c inh -5.9, GDH-TPI counter 29.9, Mtb BioA inh -2.1, FBA Mtb inh 8.0 and FadD28 binding -1.9.
O=C(Nc1ccc(C(=O)O)cc1)/C(=C\C=C\c1ccccc1)NC(=O)c1cccc(Br)c1 was read as Rv3671c inh -28.6, GDH-TPI counter 42.1*, FBA Mtb inh -2.7 and FadD28 binding -5.2.
Screening N#C/C(=N\Nc1cc(Cl)cc(Cl)c1)c1nnc2n1CCCCC2 returned Rv3671c inh -6.0, GDH-TPI counter 32.7*, Mtb BioA inh 1.0, FBA Mtb inh -4.4 and FadD28 binding -5.0.
For COc1ccc(Oc2coc3cc(OC(=O)/C=C/c4ccccc4)ccc3c2=O)cc1 the results were Rv3671c inh -1.4, GDH-TPI counter -3.6, Mtb BioA inh -0.5, FBA Mtb inh 0.7 and FadD28 binding -3.0.
